# Values of other authors as cited in PubChem BioAssay AID977608.
# Among all 4,300 compounds or so, about 4,300 (100%) were called active. The limit is not given here; nearly all actives have IC50 up to about 1400 µM. So high a share suggests a set chosen from earlier hits. Some of the results follow. Starred links: 1 amine or outer side, 2 acyl side, 3 side chain; linkers in the order of their positions; H or OH if unused. Positions of bridges follow the written chain, without caps; N, C: chain ends. Non-standard residues stand in square brackets, D forms with d. Residues, ends and D or L forms follow the SMILES beside them. X1 = O=C([C@H](Cc1ccc(C(F)(F)[P+](O)(O)O)cc1)N[*:1])[*:2]; Nle(6-ylidene) = O=C([C@H](CCCC=[*:3])N[*:1])[*:2]; Abu = CC[C@H](N)C(=O)O
# Experiment: protein-ligand inhibition affinities from structures – PDB-derived complexes (AID 977608)
compound,measurement,setting,value
S=CNc1ccc2oc(C3=NCCN3)cc2c1,IC50,"literature IC50, protein: Chitinase A(W275G mutant), PDB entry 3as3",160000 nM (active)
C[C@@H]1NC(=O)[C@@H]2CSSC[C@H](NC(=O)CN)C(=O)N[C@@H](CSSC[C@@H](C(N)=O)NC(=O)[C@H](CCCNC(N)N)NC(=O)[C@H](Cc3c[nH]c4ccccc34)NC1=O)C(=O)N[C@@H](CO)C(=O)N[C@@H](CC(=O)O)C(=O)N1CCC[C@H]1C(=O)N[C@@H](CCCNC(N)N)C(=O)N2,IC50,"literature IC50, protein: nicotinic acetylcholine receptor homolog AChBP, PDB entry 2c9t",33 nM (active)
CC(=O)NCC(=O)N[C@H](C)C(=O)N[C@@H]1CSSC[C@H](C(=O)N[C@H](C)C(=O)N[C@H](C)C(=O)O)NC(=O)[C@@H](CC(C)C)NC(=O)[C@@H](Cc2c[nH]c3ccccc23)NC(=O)[C@@H](C)NC(=O)[C@@H](Cc2c[nH]c3ccccc23)NC(=O)[C@@H](CCC(=O)O)NC(=O)[C@@H](CCCNC(N)N)NC(=O)[C@@H](Cc2cnc[nH]2)NC(=O)[C@@H](CCCNC(N)N)NC(=O)[C@@H](C)NC(=O)[C@@H](CCC(=O)O)NC1=O,IC50,"literature IC50, protein: IQN17, PDB entry 1czq",29000 nM (active)
CC(C)C[C@H]1NC(=O)[C@@H](Cc2c[nH]c3ccccc23)NC(=O)[C@@H](CCC(N)=O)NC(=O)[C@@H](Cc2c[nH]c3ccccc23)NC(=O)[C@@H](CCC(=O)O)NC(=O)[C@H]2CCCN2C(=O)[C@@H](CO)NC(=O)[C@@H](CCC(=O)O)NC(=O)[C@H](NC(=O)[C@@H](C)NC(=O)CNC(=O)[C@H](N)CCCCN)CSSC[C@H](C(=O)N[C@H](C)C(=O)N[C@H](C)C(=O)O)NC1=O,IC50,"literature IC50, protein: gp41 N-peptide, PDB entry 2r3c",2200 nM (active)
Cc1c(C(=O)O)cccc1-c1nc2nc(N)nc(OCC3CCCCC3)c2[nH]1,IC50,"literature IC50, protein: CYCLIN-DEPENDENT KINASE 2, CDK2, PDB entry 4cfu",100000 nM (active)
CNC(=O)NC(N)NCCC[C@H](NC(=O)Cn1nncc1CO/N=C/c1ccnc2ccccc12)C(=O)N(Cc1ccccc1)Cc1ccccc1 (stereo not given in full),IC50,"literature IC50, protein: Chitinase B, PDB entry 3wd1",22 nM (active)
CNC(=O)NC(N)NCCC[C@H](NC(=O)CN=[N+]=[N-])C(=O)N(Cc1ccccc1)Cc1ccccc1 (stereo not given in full),IC50,"literature IC50, protein: Chitinase B, PDB entry 3wd2",580 nM (active)
CC(C)C[C@H](NC(=O)[C@H](CCCCN)NC(=O)[C@H](CCC(=O)O)NC(=O)[C@H](Cc1ccc(O)cc1)NC(=O)[C@H](C)NC(=O)[C@@H]1CCCN1C(=O)[C@@H]1CCCN1C(=O)[C@H](C)N)C(=O)N[C@@H](CO[P+](O)(O)O)C(=O)N[C@@H](C)C(=O)N[C@@H](CCC(=O)O)C(=O)N[C@@H](CCC(N)=O)C(=O)N[C@@H](CO)C(=O)N1CCC[C@H]1C(=O)N1CCC[C@H]1C(=O)O,IC50,"literature IC50, protein: MHC class II molecule HLA-DR1, PDB entry 3l6f",102 nM (active)
H-DVFYPYPYASGS-OH,IC50,"literature IC50, protein: concanavalin A(ConA), PDB entry 1jyi",100000 nM (active)
H-SIGKAFKILGYPD-OH,IC50,"literature IC50, protein: G Protein Beta:Gamma Heterodimer, PDB entry 1xhm",470 nM (active)
C[C@H](NC(=O)[C@@H](N)CCC(=O)O)C(=O)N[C@@H](CCC(N)=O)C(=O)N[C@@H](Cc1ccc(C(F)(F)[P+](O)(O)O)cc1)C(=O)N[C@@H](CCC(N)=O)C(=O)N1CCC[C@H]1C(=O)O (H-EAQ[X1]QP-OH),IC50,"literature IC50, protein: TYROSINE-PROTEIN PHOSPHATASE NON-RECEPTOR TYPE 1, PTP1B, PDB entry 3zmq",360 nM (active)
CC(C)C[C@H](NC(=O)CNC(=O)[C@@H](NC(=O)[C@@H](NC(=O)[C@H](C)NC(=O)[C@@H]1CCCN1C(=O)[C@@H](N)CC(C)C)C(C)C)C(C)C)C(=O)N[C@@H](CO)C(=O)N1CCC[C@H]1C(=O)NCC(=O)N[C@@H](CCC(=O)O)C(=O)N[C@@H](CCC(N)=O)C(=O)N[C@@H](CCC(=O)O)C(=O)N[C@@H](Cc1ccc(O)cc1)C(=O)O,IC50,"literature IC50, protein: HLA-B*3501, PDB entry 1xh3",3100 nM (active)
C[C@H](N)C(=O)N[C@@H](Cc1ccc(C(F)(F)[P+](O)(O)O)cc1)C(=O)N[C@@H](C)C(=O)O,IC50,"literature IC50, protein: TYROSINE-PROTEIN PHOSPHATASE NON-RECEPTOR TYPE 1, PTP1B, PDB entry 3zmp",2130 nM (active)
CC[C@H](NC(=O)[C@H](CCCCN)NC(=O)[C@H](CCCN=C(N)N)NC(=O)[C@@H]1CCC/C=C\CCC[C@H](NC(=O)[C@H](CCCN=C(N)N)NC(=O)[C@H](CC(C)C)NC(=O)[C@H](CC(C)C)NC(=O)[C@H](CO)NC(=O)[C@@H]2CCCN2C(=O)[C@@H](NC(=O)[C@H](CC(N)=O)NC(=O)[C@H](CCCCN)NC(C)=O)[C@@H](C)CC)C(=O)N[C@@H](CCC(N)=O)C(=O)N[C@@H](C)C(=O)N[C@@H](Cc2c[nH]cn2)C(=O)N1)C(=O)N[C@@H](CCSC)C(=O)N[C@H](C(=O)O)C(C)C (Ac-KNIPSLLR[Nle(6-ylidene)]QAH[Nle(6-ylidene)]RK[Abu]MV-OH; staple (Z) 9-13),IC50,"literature IC50, protein: Myosin A tail domain interacting protein, MTIP from Plasmodium falciparum, PDB entry 4mzk",4900 nM (active)
CC[C@H](C)[C@H](NC(=O)[C@H](Cc1c[nH]cn1)NC(=O)[C@H](C)NC(=O)[C@H](CCC(N)=O)NC(=O)[C@@H](NC(=O)[C@H](CCCN=C(N)N)NC(=O)[C@@H]1CCC/C=C\CCC[C@H](NC(=O)[C@H](CC(N)=O)NC(=O)[C@H](CCCCN)NC(C)=O)C(=O)N2CCC[C@H]2C(=O)N[C@@H](CO)C(=O)N[C@@H](CC(C)C)C(=O)N1)C(C)C)C(=O)N[C@@H](CCCN=C(N)N)C(=O)N[C@@H](CCCCN)C(=O)N[C@@H](CCCCN)C(=O)N[C@@H](CCSC)C(=O)N[C@H](C(=O)O)C(C)C (Ac-KN[Nle(6-ylidene)]PSL[Nle(6-ylidene)]RVQAHIRKKMV-OH; staple (Z) 3-7),IC50,"literature IC50, protein: Myosin A tail domain interacting protein, MTIP from Plasmodium falciparum, PDB entry 4mzj",1600 nM (active)
Cc1ccc(-c2cnc(Nc3ccc(OCCCN4CCN(C)CC4)cc3)c(C(N)=O)n2)cc1C,IC50,"literature IC50, protein: DNA GYRASE SUBUNIT B, PDB entry 4b6c",690 nM (active)
Nc1ncnc2c1ncn2[C@@H]1O[C@H](CO[P+](O)(O)O)[C@@H](O)[C@H]1O,IC50,"literature IC50, protein: Bis(5'-adenosyl)-triphosphatase ENPP4, PDB entry 4lqy",129000 nM (active)
same,IC50,"literature IC50, protein: Sus scrofa FRUCTOSE-1,6-BISPHOSPHATASE, PDB entry 1fpi",1300 nM (active)
same,IC50,"literature IC50, protein: human liver fructose-1,6-bisphosphatase (FBPase), PDB entry 1fta",440 nM (active)
Nc1ncnc2c1ncn2[C@@H]1O[C@H](CO[P+](O)(O)O[P+](O)(O)N[P+](O)(O)O)[C@@H](O)[C@H]1O,IC50,"literature IC50, protein: Microcin-J25 export ATP-binding/permease protein McjD, PDB entry 4pl0",39500 nM (active)
Nc1ncnc2c1ncn2[C@@H]1O[C@H](CSCC[C@H](N)C(=O)O)[C@@H](O)[C@H]1O,IC50,"literature IC50, protein: Catechol O-methyltransferase COMT, PDB entry 4pyn",30000 nM (active)
same,IC50,"literature IC50, protein: Catechol O-methyltransferase COMT, PDB entry 4pyo",30000 nM (active)
Nc1ncnc2c1ncn2[C@@H]1O[C@H](CO[P+](O)(O)O[P+](O)(O)OC[C@H]2NC[C@H](O)[C@@H]2O)[C@@H](O)[C@H]1O,IC50,"literature IC50, protein: mouse poly(ADP-ribose) glycohydrolase (PARG) catalytic domain, PDB entry 4na4",120 nM (active)
CC#C[C@H]1CN(S(=O)(=O)c2ccc(N)nc2)CCN1c1ccc([C@](O)(CCCC)C(F)(F)F)cc1,IC50,"literature IC50, protein: Glucokinase regulatory protein hGKRP, PDB entry 4ohk",5 nM (active)
Nc1nc(Nc2ccccc2)sc1C(O)c1cccnc1 (stereo not given),IC50,"literature IC50, protein: Cyclin-dependent kinase 2, PDB entry 3qtw",650 nM (active)
Nc1nc(Nc2ccccc2)sc1C(O)c1ccccc1 (stereo not given),IC50,"literature IC50, protein: Cyclin-dependent kinase 2, PDB entry 3qtr",930 nM (active)
Nc1nc(Nc2ccc(C(=O)O)cc2)sc1C(O)c1cccnc1 (stereo not given),IC50,"literature IC50, protein: Cyclin-dependent kinase 2, PDB entry 3rk5",4000 nM (active)
NC(=O)c1ccc(Nc2nc(N)c(C(O)c3cccnc3)s2)cc1 (stereo not given),IC50,"literature IC50, protein: Cyclin-dependent kinase 2, PDB entry 3rk7",200 nM (active)
Nc1nc(Nc2ccccc2)sc1C(O)c1cccc(C(F)(F)F)c1 (stereo not given),IC50,"literature IC50, protein: Cyclin-dependent kinase 2, PDB entry 3rpr",100000 nM (active)
Cc1cc2c(C3=CCC=NC3=O)c(C(=O)O)n(Cc3cnc4ccccc4c3)c2cc1F,IC50,"literature IC50, protein: RNA-directed RNA polymerase, PDB entry 4mz4",13 nM (active)
